Source: PubChem BioAssay (EPA / NIEHS)
Active and inactive are the calls of the source. The calls were made as follows: active = hit-call score of the fitted dose curve at least 0.9, where 1 is the maximum; inactive = score below 0.9.

Assay: ATG_AP_2_CIS: Attagene CIS-FACTORIAL HepG2 Assay for human Activator Protein 2 (AP-2) (AID 2282932)
Conditions: HepG2 AP-2 cis-reporter, Attagene transcription factor profiling; actives raise or lower the signal
Experimental: ATG_CIS is a cell-based, multiplexed-readout assay that uses HepG2, a human liver cell line, with measurements taken at 24 hours after chemical dosing in a 24-well plate.ATG_AP_2_CIS is one of 52 assay component(s) measured or calculated from the ATG_CIS assay. It is designed to make measurements of mRNA induction, a form of inducible reporter, as detected with fluorescence intensity signals by Reverse transcription polymerase chain reaction (RT-PCR) and Capillary electrophoresis technology.Data from the assay component ATG_AP_2_CIS was analyzed into 1 assay endpoint. This assay endpoint, ATG_AP_2_CIS, was analyzed with bidirectional fitting relative to DMSO as the negative control and baseline of activity. Using a type of inducible reporter, measures of mRNA for gain or loss-of-signal activity can be used to understand the reporter gene at the transcription factor-level as they relate to the gene TFAP2A and TFAP2B and TFAP2D. Furthermore, this assay endpoint can be referred to as a primary readout, because this assay has produced multiple assay endpoints where this one serves a reporter gene function. To generalize the intended target to other relatable targets, this assay endpoint is annotated to the dna binding intended target family, where the subfamily is basic helix-turn-helix leucine zipper.
Human liver HepG2 cells are transiently transfected with multiple reporter transcription units (MRTUs) in 6-well plates using FuGene 6 reagent (Roche; 3 ml FuGene/1 mg DNA). The MRTU constructs are regulated by a cis-regulating element (promoter). […] A major difference between the CIS and TRANS system is that in CIS activities of endogenous TFs are measured, whereas the TRANS assay evaluates changes in activities of exogenous, chimeric NR-Gal4 proteins. […] At the end of 24 hour incubation, total RNA was isolated using TriZol reagent (Invitrogen). The isolated RNA is then reverse-transcribed using oligo(dT) primer and Mo-MLV reverse transcriptase (Invitrogen) with DNAse I (Ambion) treatment for 30 min. The one-tenth of the produced cDNA was amplified by PCR using Taq DNA polymerase (Invitrogen) and two reporter sequence-specific primers. The PCR products were fluorescently labeled by primer extension with 6-arboxyfluorescein (6-FAM) 5'-labeled reporter sequence-specific primer (2 min at 95 C, 20 s at 68 C and 10 min at 72 C) and these products were digested with 5U of HpaI (New England Biolabs) for 2h at 37 C. The fragments were purified using Qiaquick PCR columns (Qiagen), analyzed on an ABI 3130xL genetic analyzer (Applied Biosystems) with peak positions identified by using a set of X-rhodamine (ROX)-labeled MapMarker1000 molecular weight standards (BioVentures). The raw capillary electrophoresis data was processed using Attagraph software (Attagene).

Row | SMILES | outcome | AC50
1 | COc1ccc([N+](=O)[O-])cc1O | inactive | –
2 | O=C(CCl)Nc1ccccc1 | – | 44 µM (active)
3 | CC(C)(C1CCC(O)CC1)C1CCC(O)CC1 (stereo not given) | inactive | –
4 | N#CS | inactive | –
5 | CC(c1ccc(O)cc1)c1ccc(O)cc1 | inactive | –
6 | Cc1ccc(OP(=O)(Oc2ccc(C)cc2C)Oc2ccc(C)cc2C)c(C)c1 | inactive | –
7 | O=[N+]([O-])c1cc([As](=O)(O)O)ccc1O | inactive | –
8 | O=C(N[C@H]1CN2CCC1CC2)c1ccc2c(c1)OCCO2 | inactive | –
9 | Nc1ccc(-c2ccccc2)cc1 | inactive | –
10 | O=C(O)CC(O)(CC(=O)O)C(=O)O | inactive | –
11 | CCOP(=S)(OCC)SCSc1cc(Cl)ccc1Cl | inactive | –
12 | Cc1cccc(OP(=O)(Oc2cccc(C)c2)Oc2cccc(C)c2)c1 | inactive | –
13 | CC1(C)[C@H](/C=C2\CCSC2=O)[C@@H]1C(=O)OCc1coc(Cc2ccccc2)c1 | inactive | –
14 | Nc1ccc(N)cc1 | inactive | –
15 | CCOP(=S)(OCC)SCS(=O)(=O)C(C)(C)C | inactive | –
16 | C=C(C)[C@@H]1CC=C(C=O)CC1 | inactive | –
17 | C[N+](C)(C)Cc1ccccc1 | inactive | –
18 | O=S(=O)(C(Cl)(Cl)Cl)C(Cl)(Cl)Cl | inactive | –
19 | Brc1ccc(Br)cc1 | inactive | –
20 | O=NN1CCOCC1 | inactive | –

Row | SMILES | outcome | AC50
21 | CC1(C)COP(Oc2ccccc2)OC1 | inactive | –
22 | CCCCS(=O)(=O)Cl | inactive | –
23 | CCCCCCCCCCCCCl | inactive | –
24 | CC(C)(c1ccc(O)c(-c2ccccc2)c1)c1ccc(O)c(-c2ccccc2)c1 | inactive | –
25 | C=CC(=O)[O][Sn]([CH2]CCC)([CH2]CCC)[CH2]CCC | inactive | –
26 | C=CC(F)(C(F)(F)F)C(F)(F)C(F)(F)F (stereo not given) | inactive | –
27 | C#CCOC(=O)/C=C(C)/C=C/CC(C)CCCC(C)C (stereo not given) | inactive | –
28 | COCC(=O)N(c1c(C)cccc1C)[C@H](C)C(=O)OC | inactive | –
29 | CCCCOC(=O)COC(=O)c1ccccc1C(=O)OCCCC | inactive | –
30 | OC(Cc1ccccc1Cl)(Cn1[nH]cnc1=S)C1(Cl)CC1 (stereo not given) | inactive | –
31 | O=C(NC(=O)c1c(F)cccc1F)Nc1cc(Cl)c(OC(F)(F)C(F)C(F)(F)F)cc1Cl (stereo not given) | inactive | –
32 | CCC[N+](CCC)(CCC)CCC | inactive | –
33 | CC1CC(=O)O1 (stereo not given) | inactive | –
34 | O=C(CBr)c1ccc(O)cc1 | inactive | –
35 | CC(C)[N+](=O)[O-] | inactive | –
36 | OC[C@@H](O)[C@H]1O[C@@H]2O[C@H](C(Cl)(Cl)Cl)O[C@@H]2[C@H]1O | inactive | –
37 | CCCSP(=S)(OCC)Oc1ccc(SC)cc1 (stereo not given) | inactive | –
38 | O=C(Cc1ccccc1)OCCc1ccccc1 | inactive | –
39 | COc1nn(C(=O)NS(=O)(=O)c2ccccc2OC(F)(F)F)c(=O)n1C | inactive | –
40 | C1CN2CCN1CC2 | inactive | –
